HttQ103 aggreg: inhibitors of mutant huntingtin aggregate formation in PC12 cells | PC12 HttQ103-GFP aggregates, Acumen cytometry, 40 h | Potency, µM (highest dose often 46.1 µM), for inactives: at the highest dose activity change, negative = inhibition, usual class: inhibitors | 220,000 tested, 1.1% active | AID 1688; active = well fitted curve in the direction sought with a large enough effect; inconclusive = small, poorly fitted or top-dose-only effect, or another doubt; inactive = no such curve, though single readings can be large; an effect the other way counts as inactive or inconclusive; also: % is scaled to controls: 0 for no effect and ±100 for the full control effect; nearly all actives have a fitted effect of over 60% in size
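Ecdysone-promoter PC12 model expressing HTT exon 1 Q103 fused to GFP, induced by tebufenozide at 100 nM final. Compounds titrated; aggregates sized 1–25 µm scored on a 488 nm laser cytometer.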
HTT ATP protect: protects HTT-Q103 PC12 cells, measured by ATP; AID 1471; Potency, µM (titrated, usually from 56.4 µM), for the others: cytoprotection (ATP increase), hits mostly activators; PC12 HTT-Q103 induced, cytoprotection, ATP luminescence, 40 h; 230,000 tested, 0.14% active; active = well fitted curve in the direction sought with a large enough effect; inconclusive = small, poorly fitted or top-dose-only effect, or another doubt; inactive = no such curve, though single readings can be large; an effect the other way counts as inactive or inconclusive; also: % of control where 0% means no effect; nearly all actives have a fitted effect of over 45% in size
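ATP quantification (ATPlite) reports survival of PC12 cells in which tebufenozide, 100 nM final, switches on Htt exon 1 with 103 glutamines linked to GFP; compounds are titrated.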
ALDH1A1 inh: ALDH1A1 (human) enzyme inhibition. 220,000 tested, 7.3% active. Purified ALDH1A1, NADH fluorescence, propionaldehyde substrate. Potency, µM (series often up to 75.3 µM), for the others: top-dose activity, negative = inhibition, hits mostly inhibitors. P00352;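 also: plate controls were no enzyme wells and a reference inhibitor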
Lamin A splicing: modulators of lamin A splicing | HeLa LMNA splicing GFP/RFP minigene ratio, 48 h | Potency, µM (titrated, usually from 46.1 µM), inactives show at the highest dose ratio change, negative = inhibition, most hits filed as inhibitors | 200,000 tested, 0.01% active; active = well fitted inhibition curve with a large enough effect in the signal ratio, with a control signal flat, not every such curve was filed as active; inconclusive = small, poorly fitted or top-dose-only effect, or effect the other way, or a change in a side signal; the % refers to the signal ratio; also: % is scaled to controls: 0 for no effect and ±100 for the full control effect
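S3 HeLa stable clones carrying a lamin A-EGFP splicing minigene plus DsRed2 were seeded at 600 cells/well in Opti-MEM with 2% FBS, pin-dosed and incubated 48 h at 37°C. Acumen cytometry (488 nm) gave the GFP/RFP total-intensity ratio.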
HPGD block: blocks human HPGD enzyme activity | Potency, µM, for the others: top-dose activity change, negative = inhibition, actives largely listed as inhibitors | purified HPGD, NADH fluorescence kinetic, PGE2 substrate | P15428 | 150,000 tested, 4.3% active; also: % is scaled to controls: 0 for no effect and ±100 for the full control effect
Target sequence (P15428 whole entry, looked up): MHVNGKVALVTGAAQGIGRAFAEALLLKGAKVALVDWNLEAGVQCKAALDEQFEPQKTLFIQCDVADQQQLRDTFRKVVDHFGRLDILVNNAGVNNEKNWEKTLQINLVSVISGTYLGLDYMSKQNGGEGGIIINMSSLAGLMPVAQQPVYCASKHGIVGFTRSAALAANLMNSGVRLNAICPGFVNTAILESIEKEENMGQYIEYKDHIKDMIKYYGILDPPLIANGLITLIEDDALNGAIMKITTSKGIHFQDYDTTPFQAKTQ
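20 nM HPGD preincubated 15 min at room temperature with compound in 50 mM Tris-HCl pH 8, 0.01% Tween 20. Started with 1 mM NAD+ and 30 uM prostaglandin E2; NADH fluorescence (360/450 nm) read 5 times over 30-s intervals, last minus first.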
Active calls of the source: *; ? = inconclusive; / = no result given; [ ] = remark or other dose. In the library only some 8.8% were active in any assay of this set; here they are far more common. Unless noted, calls follow the shape of the dose curve; as a rule, active = well fitted inhibition curve with a large enough effect (not every such curve was filed as active); inconclusive = small, poorly fitted or top-dose-only effect, or another doubt; inactive = no such curve, though single readings can be large or run the other way. Potency is read from the fitted curve at half-maximal effect.

SMILES | HttQ103 aggreg | HTT ATP protect | ALDH1A1 inh | Lamin A splicing | HPGD block
C/C(=N\NC(=O)c1ccccc1O)c1ccc(Br)s1 | -8% | -40%[10 µM] | -14% | ? | 32µM*
O=C1c2ccccc2CC1Sc1nnc(-c2ccccn2)o1 (configuration not stated) | -10% | -10%[10 µM] | 3.2µM* | 10% | ?
COCCCNC(=S)Nc1ccc(C)cc1[N+](=O)[O-] | -20% | / | ? | ? | /
COc1cc2c(C#N)c(N3CCCCC3)nc(N)c2c(N)n1 | 11µM* | -32% | ? | 0% | ?
O=c1cc(CO)oc(C(Nc2ccccn2)c2ccccc2Cl)c1O (configuration not stated) | -18% | ? | 5µM* | / | /
N#CC(C#N)=C1C=CC=CN1/C(=C\c1ccco1)C(=O)c1ccc(-c2ccccc2)cc1 | 7.1µM* | 4%[10 µM] | -15% | ? | -26%
Cc1ccc(S(=O)(=O)NC2CCCc3ccccc32)cc1C (configuration not stated) | ? | 11%[10 µM] | 10µM* | 4% | -21%
CC(C)N(CC#CCC(O)(c1ccccc1)C1CCCC1)CCO (configuration not stated) | 1%[9.22 µM] | -1%[10 µM] | 28µM* | / | /
O=C(c1cc(-c2cccs2)nc2ccccc12)N1CCN(S(=O)(=O)c2cccc(F)c2)CC1 | 0.63µM* | 0% | ? | -9% | ?
c1cncc(CNc2cc(-c3ccoc3)ncn2)c1 | / | -9% | ? | -15% | /
CC(C)n1cc(C(=O)c2cc(Br)ccc2O)cc(C#N)c1=O | ? | -18% | ? | ? | -14%
CC1=C(C(=O)Nc2ccc(C)cc2C)C(c2ccccc2C)n2ncnc2N1 (configuration not stated) | / | / | / | 0%[46 µM] | /
O=c1[nH]c2ccc(S(=O)(=O)N3CCCCC3)cc2o1 | 1% | -4%[1.9 µM] | -1% | -8% | 0%
O=C(NC(=S)Nc1cccc2cnccc12)c1ccccc1 | ? | 5% | -6% | / | /
CC(Sc1nnc(NC2CCCCC2)s1)C(=O)Nc1ccc2c(c1)C(=O)c1ccccc1C2=O (configuration not stated) | -24% | -18%[10 µM] | 25µM* | 7% | ?
COc1ccc(C(=O)N2CCCCC2)cc1S(=O)(=O)Nc1ccccc1 | -1% | -8% | ? | 2% | -10%
COc1ccc2sc3ccccc3c(=O)c2c1OC | -13% | -23% | -4% | -1% | 6.3µM*
Cc1ccc(CNC(=O)C2CCN(S(=O)(=O)c3cn(C)cn3)CC2)cc1 | / | / | / | 8%[46 µM] | /
CCOC(=O)N1CCC(NC(=O)c2ccc3c(Cl)c4c(nc3c2)CCCC4)CC1 | 5% | / | ? | ? | -13%
CC(C)(C)NC(=O)C(c1ccncc1)N(Cc1cccs1)C(=O)Cn1nnc(-c2cccs2)n1 (configuration not stated) | 4% | -21% | 4.5µM* | -19% | -20%
COc1cccc(NC(=O)C2CCC(CNS(=O)(=O)c3cccs3)CC2)c1 (configuration not stated) | -1% | -6% | 13µM* | ? | /
COC(=O)c1ccc(NC(=O)CNCc2ccncc2)cc1 | -3% | 12%[10 µM] | 22µM* | -6% | 0%
COc1cc2oc(=O)cc(-c3ccc(-c4cccc(N)c4)cc3)c2c(OC)c1OC | / | -18% | ? | / | -23%
Cc1nc2cnc(Oc3ccccc3)nc2n(Cc2cccs2)c1=O | / | -47% | ? | 8% | /
O=C(CSC(=S)N1CCCCC1)Nc1ncc2c(n1)CC(c1ccco1)CC2=O (configuration not stated) | -16%[9.22 µM] | -18%[10 µM] | 4µM* | / | /
SMILES | HttQ103 aggreg | HTT ATP protect | ALDH1A1 inh | Lamin A splicing | HPGD block
CCOc1cc2c(cc1OCC)C(CC(=O)O)N(C(=O)Nc1ccccc1C(F)(F)F)CC2 (configuration not stated) | / | / | / | 7%[46 µM] | /
CN(C)/C=N/c1sc2c(c1C#N)CCC2 | 1% | -18%[10 µM] | 10µM* | 5% | 25µM*
CCCCCC1C(=O)C[C@@H]2CCN3C(=O)CCC[C@H]1[C@H]23 (some centres not stated) | / | 2%[96.6 µM] | ? | / | 0%
CC1CCN(C(=O)c2cnn(-c3cccc(Cl)c3)c2C2CCN(C(=O)OC(C)(C)C)CC2)CC1 | / | / | / | -2%[46 µM] | /
Cc1cc2cc(CNC(=O)c3ccc4c(c3)OCO4)ccc2[nH]1 | -23% | -13% | 35µM* | ? | 20µM*
Cc1ccc(CCNC(=O)C2CCN(S(=O)(=O)c3ccc4c(ccn4C)c3)CC2)cc1 | / | / | / | -13%[46 µM] | /
O=C(CS(=O)(=O)c1cccc2nsnc12)Nc1ccccc1 | / | / | / | -2%[46 µM] | /
Cn1cc(Cl)c(C(=O)NC(=S)Nc2sc3c(c2C#N)CCCCC3)n1 | 9% | -1%[10 µM] | ? | -17% | 10µM*
O=c1c(Cc2ccc(Cl)cc2)c(O)ccn1Cc1cccc(Cl)c1 | -32% | -12%[10 µM] | -1% | ? | -5%
Clc1ccc2[nH]c3c(N4CCC5(CC4)OCCO5)ncnc3c2c1 | 8.9µM* | -98% | ? | ? | ?
O=C(c1ccco1)[C@@H]1[C@@H]2C(=O)N(c3ccc(F)cc3)C(=O)[C@@H]2[C@H]2C=Cc3ccccc3N21 | 21% | 24%[10 µM] | ? | ? | -22%
COc1ccc(-c2[nH]ncc2CN(C)CCc2c(C)n[nH]c2C)c(F)c1 | 8% | -51% | 10µM* | / | /
O=S(=O)(Nc1cccc(CO)c1)c1cccs1 | 1%[9.22 µM] | 12%[10 µM] | ? | 13%[46 µM] | /
Cc1ccc(C2=Nc3ccccc3NC(C)(c3ccc(C)o3)C2)o1 (configuration not stated) | -16% | -32%[0.074 µM] | 22µM* | 13% | -16%
COc1ccc(CC(=O)N2CCN(C(=O)c3ccco3)CC2)cc1 | -7% | -7% | 20µM* | -1% | ?
CC1CCCN(C(=O)CSc2nnc3n(C4CCCC4)c(=O)c4ccccc4n23)C1 (configuration not stated) | 12% | 7% | 7.9µM* | 4% | 20µM*
Oc1ccccc1/C=N/NC(=S)NC1CC2C=CC1C2 (configuration not stated) | 2%[9.22 µM] | -11%[10 µM] | 25µM* | ? | /
COc1ccccc1NC(=O)c1sc2nc3n(c(=O)c2c1C)N=C(c1cccc(Br)c1)CS3 | / | / | / | 8%[46 µM] | /
CCNc1ncc2nc(-c3cc(F)cc(F)c3)c(=O)n(CCc3ccccc3)c2n1 | / | -71% | ? | ? | /
Cc1ccc(N2CC(NC(=O)c3cccc(Cl)c3)CC2=O)cc1C (configuration not stated) | / | / | / | 16%[46 µM] | /
COc1ccccc1C(=O)N1CCN(Cc2ccc3c(c2)OCO3)CC1 | 2.8µM* | 3%[10 µM] | 8% | ? | -6%
CCCn1c(=O)c(C(=O)NCc2ccncc2)c(O)c2ccccc21 | -19% | -28% | -11% | ? | -11%
